From PubChem BioAssay
Rows were chosen to be rich in hits. Some 1.7% of all compounds tested hit in one or more screens of this group.
p53ts 39C kill: kills p53ts cells at the nonpermissive temperature; H1299-p53A138V viability at 39C, ATP luminescence, 24 h; Potency, µM (highest dose often 46.1 µM), actives largely listed as cytotoxic; AID 902; hit rate 1.5% among 130,000; note: nearly all actives have a fitted effect of over 55% in size
Imprint erasure: genomic imprint erasure induction; hit rate 0.02% among 110,000; AID 1948; mouse ES Peg3-LacZ reporter, beta-gal luminescence, 40 h; Potency, µM (titrated, usually from 60.7 µM), actives largely listed as activators
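Readout: BetaGlo luminescence (5 min, room temp) for LacZ from the normally silent maternal Peg3 allele in female Peg3LacZ-Neo ES cells. Cells 300/well, 40 h, 37C, 5% CO2. Data normalized per plate to negative controls.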
IkB signaling: IkB pathway inhibition in ABC-DLBCL cells; ABC-DLBCL IkBa-CBG/CBR dual luciferase ratio, 4 h; response scale: scaled: untreated 0%, proteasome inhibitor 100%; hit rate 0.04% among 110,000; AID 445; Potency, µM (top dose mostly 57.1 µM); active = well fitted curve in the direction sought with a large enough effect in the signal ratio, not every such curve was filed as active; inconclusive = small, poorly fitted or top-dose-only effect, or a change in a side signal; the % refers to the signal ratio;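 note: the direction sought is a rising ratio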
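Luminescence ratio of IκBα-fused green versus native red beetle luciferase in OCI-Ly3 cells, 4 h post-doxycycline with compound; red signal alone, scaled from basal (0%) to zero light (-100%), flagged nonspecific or cytotoxic effects.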
p53ts 32C tox: kills p53ts cells at the permissive temperature. hit rate 0.93% among 130,000. AID 924. H1299-p53A138V at 32C, ATP luminescence viability, 24 h. Potency, µM (titrated, usually from 46.1 µM), most hits filed as cytotoxic; note: nearly all actives have a fitted effect of over 55% in size
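Cells: H1299 p53ts (A138V), 600/well, pre-incubated 16–30 h at 37C. Cpd up to 46 uM, 24 h, 32C. Readout: ATPlite luminescence, 20 min RT. Normalization: DMSO vs tamoxifen 100 uM. AC50 by Hill equation.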
Numbers stand for hits; – = inactive; ? = inconclusive; · = no result shown; ! = repeats disagree; [ ] = dose if it differs, or a comment. Unless noted, calls come from the whole dose curve; as a rule, active = well fitted curve in the direction sought with a large enough effect; inconclusive = small, poorly fitted or top-dose-only effect, or another doubt; inactive = no such curve, though single readings can be large; an effect the other way counts as inactive or inconclusive.

SMILES	p53ts 39C kill	Imprint erasure	IkB signaling	p53ts 32C tox
Cc1ccc(C)c(Nc2cc(C(=O)NCCCN(C)C3CCCCC3)c3ccccc3n2)c1	?	–[10.9 µM]	?	–
COc1ccc2nc3c(cc2c1)Cc1ccccc1-3	0.79µM	–	·	0.79µM
Cc1ccc(C)c(N2CCN(CCCNC(=O)c3ccc4nc(N5CCC(C)CC5)sc4c3)CC2)c1	13µM	–[10.9 µM]	?	–
CCN(CCN(C)C)C(=O)C1CCN(S(=O)(=O)c2c(C)noc2/C=C/c2ccccc2F)CC1	13µM	–[10.9 µM]	–	–
N#Cc1cc2c(nc1SCc1nc3ccccc3[nH]1)CCC2	5µM	–	?	4µM
Cc1cc(N)n2ncc(-c3cccc(Br)c3)c2n1	–	–	–	–
Cc1c(Cl)cccc1NC(=O)C[C@H]1Sc2ccccc2NC1=O	–[9.22 µM]	–[10.9 µM]	–[11.4 µM]	–[9.22 µM]
Nc1ccc(-c2nc3ccccc3[nH]2)cc1	?	–	–	10µM
O=C(Nc1ccccc1-c1nc2ccccc2o1)c1ccc2c(c1)OCCO2	–	–	–	–
CCCCN(CCCNC(=O)c1cc(Nc2ccc(OC)c(OC)c2)nc2ccccc12)Cc1ccccc1	13µM	–[10.9 µM]	?	–
CCOC(=O)c1cccc(NC(=O)c2cc3cc4cc(OC)ccc4nc3s2)c1	–	–[10.9 µM]	?	–
COc1ccccc1C(=O)Nc1c(C(=O)N(CCN(C)C)Cc2ccco2)oc2ccccc12	20µM	–[10.9 µM]	?	–
CC(=O)NCCNc1nc(-c2ccc3c(c2)OCO3)nc2ccccc12	–	–	–[11.4 µM]	–
COc1c(Cl)cc(C(=O)Nc2cccc(-c3nc4ccccc4[nH]3)c2)cc1Cl	13µM	–[10.9 µM]	?	?
COc1cc(COc2cc(N)c(Cl)cc2C(=O)CCC2CCN(CCNS(C)(=O)=O)CC2)cc(OC)c1	31.6µM	–	?	31.6µM
COc1cccc(-c2nc(CS(=O)(=O)CC(=O)N3CCN(c4ccccc4)CC3)c(C)o2)c1	–	–[10.9 µM]	?	–
Cc1nn(-c2ccccc2)c(Cl)c1C(=O)N1CCN(c2ncnc3c2cnn3-c2ccccc2)CC1	?	–	?	10µM
Cc1c(C(=O)NCc2ccc(F)cc2)sc2nc(-c3ccc(F)cc3)cn12	–	–[10.9 µM]	–	–
CS(=O)(=O)N1CCCC(C(=O)NCc2ccc(F)cc2Cl)C1 (stereo unspecified)	–	–	–	–
Cc1nnc(NC(=O)c2nc(S(=O)(=O)Cc3ccccc3)ncc2Cl)s1	16µM	–[10.9 µM]	–	?
C[C@@]12C(=O)OC(=O)[C@@]1(C)[C@H]1CC[C@@H]2O1	–	·	4µM!	–
CCCOc1ccc(CNC(=O)C2CCN(C(=O)c3sccc3-n3cccc3)CC2)cc1	?	–[10.9 µM]	?	–
COc1ccc(S(=O)(=O)N2CCN(c3ccccc3F)CC2)cc1-c1noc(C)n1	13µM	–[10.9 µM]	–	?
Nc1ncn([C@@H]2O[C@@H](CO)[C@@H](O)[C@H]2O)c(=O)n1	·	·	–	·
Cc1cccc(NC(=O)c2cc(-c3ccc4c(c3)OCCO4)on2)c1	1µM	–[10.9 µM]	?	1µM
SMILES	p53ts 39C kill	Imprint erasure	IkB signaling	p53ts 32C tox
Cc1nc2ccccc2n1CCc1nc2c3ccccc3nc(SCC(=O)Nc3ccc(C(C)C)cc3)n2n1	10µM	–[10.9 µM]	–	?
CS(=O)(=O)c1ccc2nc(NC(=O)c3cccs3)sc2c1	2.51µM	–	?	2.51µM
C[C@@H](C(=O)O)c1ccc(N2Cc3ccccc3C2=O)cc1	5µM	–	?	10µM
CNC(=O)[C@@H]1O[C@@H](n2cnc3c(NCc4cccc(I)c4)ncnc32)[C@H](O)[C@@H]1O	–	·	?	–
CC(=O)c1ccc(NC(=O)COC(=O)c2ccccc2N=Nc2ccc(N(C)C)cc2)cc1	?	·	·	–
CCOC(=O)c1nn(-c2ccc3c(c2)CCN3C(C)=O)cc1O	4µM	–	–	5µM
Cn1c(-c2ccc3c(c2)OCO3)cnc1N	–	–	–	–
CNc1ncnc2c1ncn2[C@H]1C[C@@H](OP(=O)(O)O)[C@H](COP(=O)(O)O)O1	–	·	–	–
O=C(Nc1cccc(Cl)c1)N1CC2CCCN2c2ccccc21 (stereo unspecified)	10µM	–[10.9 µM]	–	–
Clc1ccc2nc(-c3ccc(N4CCOCC4)cc3)c(Nc3ccccc3)n2c1	–	–[10.9 µM]	?	–
O=C(Nc1cccc(-c2nc3ccccc3[nH]2)c1)c1ccco1	–	–	–	–
O=C(Nc1ccc2c(c1)OCCO2)c1ccccc1F	7.9µM	–	?	5µM
O=C(Nc1cccc(Cl)c1)c1cc(-c2ccc3c(c2)OCCO3)on1	4µM	–[10.9 µM]	?	?
CCn1c(CN2CCCCCC2=O)nnc1SCc1cnc(-c2ccccc2)s1	–	–	–	–
